# Results filed as inconclusive are left out. Where a call stands in place of a potency, no number is given. Active and inactive are the calls of the source. The call rests on the fitted dose curve; in most records, active means well fitted cell-killing curve with a large enough effect in the repeat runs; inconclusive means weak or mixed curves, or effect the other way; inactive means flat fitted curve, though single readings scatter.
# Assay: qHTS RealTime-Glo MT Cell Viability Assay in HEK293 cells - 24 hour (AID 1224886); further: nearly all actives have a fitted effect of over 50% in size; on activity change, negative = cytotoxicity: top concentration of the series differs between compounds
# Conditions: RealTime-Glo luminescence; series mostly up to 76.8 µM
# Text: National Center for Advancing Translational Sciences [NCATS]
# NIH Chemical Genomics Center [NCGC]
# U.S. Environmental Protection Agency [EPA]
# National Institutes of Environmental Health Sciences [NIEHS]
# National Toxicology Program [NTP]
# U.S. Food and Drug Administration [FDA]
# Measure of cell viability is critical in the cell-base assay. Analysis of cell viability is necessary for the characterization of cell responses to cytotoxic drugs and environmental stress. A RealTime-Glo MT Cell Viability Assay to monitor cell viability in real time of continues cell culture during 40 hours of compound treatment was used to screen Tox21 10K library compounds in Hek293 cells. The RealTime-Glo MT Cell Viability Assay is a nonlytic, homogeneous, bioluminescent method to measure cell viability in real time using a simple, plate-based method. The assay involves adding NanoLuc luciferase and a cell-permeant prosubstrate to cells in culture. Viable cells reduce the proprietary prosubstrate to generate a substrate for NanoLuc luciferase. This substrate diffuses from cells into the surrounding culture medium, where it is rapidly used by the NanoLuc Enzyme to produce a luminescent signal. The signal correlates with the number of viable cells, making the assay well suited for cytotoxicity studies.
# Tox21 Assay Protocol Summary:
# The mixture of Hek293 cell suspension and reagents were dispensed at 600cells/6 ul/well in 1536-well tissue culture treated black solid bottom plates using a Multidrop dispenser. After the assay plates were incubated at a 37 C/5% CO2 incubator for 5 hours, 23 nL of compounds dissolved in DMSO, positive and negative controls was transferred to the assay plate by a pintool work station. The plates were incubated at 37 C for 40 hours. The luminescence intensity were measured at 0h, 8h, 16h, 24h, 32h and 40h time points using ViewLux plate reader during compound treatment.
# Potency means the concentration at half of the fitted maximal effect.
SMILES,Potency,"activity change, negative = cytotoxicity"
O=C(O)c1snc(Cl)c1Cl,inactive,
COc1ccccc1N=Nc1c(S(=O)(=O)O)cc2cc(S(=O)(=O)O)cc(NC(C)=O)c2c1O,inactive,
CC(C)(C)CC(C)(C)c1ccc(OCCO)cc1,5.46 µM (active),
CCOC(=O)[C@@H](C)Oc1ccc(Oc2nc3ccc(Cl)cc3o2)cc1,21.9 µM (active),
CCOC(=O)OCC,inactive,
COc1cc2c(cc1OC)-c1cc(=Nc3c(C)cc(C)cc3C)n(C)c(=O)n1CC2,inactive,
Nc1nc(Cl)nc2c1ncn2[C@@H]1O[C@H](CO)[C@@H](O)[C@@H]1F,4.77 µM (active),
CCCCCCCCSCCO,inactive,
COc1ccc(CCC(=O)c2c(O)cc(O[C@@H]3O[C@H](CO)[C@@H](O)[C@H](O)[C@H]3O[C@@H]3O[C@@H](C)[C@H](O)[C@@H](O)[C@H]3O)cc2O)cc1O,inactive,
CCCOC(=O)c1ccc(C(=O)OCCC)nc1,inactive,
Nc1ccc(S(=O)(=O)O)c(N)c1,inactive,
CC(Cl)C(Cl)Cl (stereo not given),inactive,
Nc1ccc(C(=O)OCCCOC(=O)c2ccc(N)cc2)cc1,43.6 µM (active),
O=Cc1c(Cl)cccc1Cl,inactive,
CCCCC(=O)O[C@]1(C(=O)CO)CC[C@H]2[C@@H]3CCC4=CC(=O)CC[C@]4(C)[C@H]3[C@@H](O)C[C@@]21C,inactive,
CCCCCC=CCC=CCCCCCCCC(=O)OCC,inactive,
Nc1nccs1,inactive,
Cc1cc(O)c(C(C)C)cc1Cl,inactive,
CC1=CC(O)CC(C)(C)C1 (stereo not given),inactive,
N#C[C@@H]1C[C@@H]2C[C@@H]2N1C(=O)[C@@H](N)C12CC3CC(CC(O)(C3)C1)C2,inactive,

SMILES,Potency,"activity change, negative = cytotoxicity"
CCOC(=O)/C=C/C(=O)O,inactive,
CCCOC(=O)c1ccc(N)cc1,inactive,
O=C(O)c1cccnc1C(=O)O,inactive,
CC(N)CN (stereo not given),inactive,
CCC(C)=O,inactive,
C=C(C)C(=O)OCCOC(=O)CC(C)=O,inactive,
C[N+]1(C)CCC(=C(c2ccccc2)c2ccccc2)CC1,inactive,
CC(=O)Nc1ccc(N)cc1,inactive,
COc1ccc([C@@H]2Sc3ccccc3NC(=O)[C@@H]2O)cc1,inactive,
OC/C(Br)=C(\Br)CO,inactive,
[O]=[Bi],,5.04% [at 6.97 µM] (inactive)
COc1cc2ncnc(Nc3ccc(F)c(Cl)c3)c2cc1OCCCN1CCOCC1,9.52 µM (active),
CCC(C(=O)OCCOCCN(CC)CC)c1ccccc1 (stereo not given),inactive,
CO[Si](C)(OC)OC,inactive,
N#C/C(=C1/SC[C@@H](c2ccc(Cl)cc2Cl)S1)n1ccnc1,inactive,
C=CC(C)=CCC=C(C)C,inactive,
Cc1ccc(/C=N/n2c(-c3ccccc3)csc2=S)cc1,inactive,
NC(=O)Cn1c(=O)cc(CCN2CCN(c3nccc4sccc34)CC2)c2ccc(F)cc21,49 µM (active),
CCOc1cc(N)c(Cl)cc1C(=O)NCC1CN(Cc2ccc(F)cc2)CCO1 (stereo not given),15.1 µM (active),
C[Si](NC1CCCCC1)(NC1CCCCC1)NC1CCCCC1,inactive,

# From PubChem BioAssay (Tox21)
